Test results as given in PubChem BioAssay.
Active and inactive are the calls of the source.

Assays:
[1] = system: Plasmodium falciparum Sir2 (PF13_0152, Sir2A); experiment: pfSir2 binders on small-molecule microarrays, primary screen, biochemical, small-molecule microarray, 635 nm fluorescence (AID 1098); details: small-molecule microarray binding, fluorescence 635 nm; higher = more signal;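 further: score merges spot fluorescence intensity with its signal-to-noise ratio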
[2] = small-molecule microarray binders of probe aDKK1, primary screen, biochemical, biotinylated probe, 635/667 nm fluorescence (AID 1099); details: higher = more signal;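 further: score merges 667nm spot fluorescence with signal to noise across triplicate slides; reference of the scale not given here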
[3] = small-molecule microarray binders of probe aCHRDL2, primary screen, biochemical, biotinylated probe, 635/667 nm fluorescence (AID 1100); details: higher = more signal
[4] = splicing luciferase reporter signal modulators, primary screen, spliceosome inhibition project, cell-based, HEK293, splice +/- reporter (AID 1101); details: luminescence, 24 h, higher = more signal, called active from +8 up or from −8 down;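 further: HEK293 cells carrying a splicing-competent luciferase reporter gene; test concentration not given here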
[5] = molecular target: Fibroblast growth factor 10 (Homo sapiens) (UniProt O15520); experiment: FGF10 binders on small-molecule microarrays, primary screen, biochemical, small-molecule microarray, 635 nm fluorescence (AID 1102); details: FGF10 binding, fluorescence 635 nm, higher = more signal
[6] = system: glycogen synthase kinase-3 (GSK3A per assay name; protocol says GSK3B); experiment: GSK3 binders on small-molecule microarrays, primary screen, biochemical, small-molecule microarray, 635 nm fluorescence, GSK3A (AID 1103); details: small-molecule microarray binding, fluorescence 635 nm; higher = more signal; further: the record names both GSK3A and GSK3B
[7] = molecular target: Epidermal growth factor receptor (Homo sapiens) (UniProt P00533); experiment: EGFR binders on small-molecule microarrays, primary screen, biochemical, small-molecule microarray, 635 nm fluorescence (AID 1104); details: EGFR binding, higher = more signal;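 further: score merges 667 nm emission intensity with spot signal to noise over triplicate slides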
[8] = molecular target: Follistatin-related protein 3 (Homo sapiens) (UniProt O95633); experiment: FSTL3 binders on small-molecule microarrays, primary screen, biochemical, small-molecule microarray, 635 nm fluorescence (AID 1105); details: FSTL3 binding, higher = more signal;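 further: score merges emission near 667 nm and signal to noise per printed spot across three slides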
[9] = molecular target: Dickkopf-related protein 1 (Homo sapiens) (UniProt O94907); experiment: DKK1 binders on small-molecule microarrays, primary screen, biochemical, small-molecule microarray, 635 nm fluorescence scan (AID 1106); details: DKK1 binding, higher = more signal;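 further: score merges emission near 667 nm with signal to noise over three replicate slides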
[10] = system: Inhibin beta A chain (activin A); experiment: INHBA (activin A) binders on microarrays, primary screen, biochemical, small-molecule microarray, 635 nm fluorescence scan (AID 1107); details: small-molecule microarray binding, higher = more signal;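 further: mouse activin A protein probed at 4.33 µg/mL on printed slides; score merges bound-protein fluorescence near 667 nm with spot signal-to-noise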

Sequence of Epidermal growth factor receptor (Homo sapiens) (P00533 whole entry, looked up): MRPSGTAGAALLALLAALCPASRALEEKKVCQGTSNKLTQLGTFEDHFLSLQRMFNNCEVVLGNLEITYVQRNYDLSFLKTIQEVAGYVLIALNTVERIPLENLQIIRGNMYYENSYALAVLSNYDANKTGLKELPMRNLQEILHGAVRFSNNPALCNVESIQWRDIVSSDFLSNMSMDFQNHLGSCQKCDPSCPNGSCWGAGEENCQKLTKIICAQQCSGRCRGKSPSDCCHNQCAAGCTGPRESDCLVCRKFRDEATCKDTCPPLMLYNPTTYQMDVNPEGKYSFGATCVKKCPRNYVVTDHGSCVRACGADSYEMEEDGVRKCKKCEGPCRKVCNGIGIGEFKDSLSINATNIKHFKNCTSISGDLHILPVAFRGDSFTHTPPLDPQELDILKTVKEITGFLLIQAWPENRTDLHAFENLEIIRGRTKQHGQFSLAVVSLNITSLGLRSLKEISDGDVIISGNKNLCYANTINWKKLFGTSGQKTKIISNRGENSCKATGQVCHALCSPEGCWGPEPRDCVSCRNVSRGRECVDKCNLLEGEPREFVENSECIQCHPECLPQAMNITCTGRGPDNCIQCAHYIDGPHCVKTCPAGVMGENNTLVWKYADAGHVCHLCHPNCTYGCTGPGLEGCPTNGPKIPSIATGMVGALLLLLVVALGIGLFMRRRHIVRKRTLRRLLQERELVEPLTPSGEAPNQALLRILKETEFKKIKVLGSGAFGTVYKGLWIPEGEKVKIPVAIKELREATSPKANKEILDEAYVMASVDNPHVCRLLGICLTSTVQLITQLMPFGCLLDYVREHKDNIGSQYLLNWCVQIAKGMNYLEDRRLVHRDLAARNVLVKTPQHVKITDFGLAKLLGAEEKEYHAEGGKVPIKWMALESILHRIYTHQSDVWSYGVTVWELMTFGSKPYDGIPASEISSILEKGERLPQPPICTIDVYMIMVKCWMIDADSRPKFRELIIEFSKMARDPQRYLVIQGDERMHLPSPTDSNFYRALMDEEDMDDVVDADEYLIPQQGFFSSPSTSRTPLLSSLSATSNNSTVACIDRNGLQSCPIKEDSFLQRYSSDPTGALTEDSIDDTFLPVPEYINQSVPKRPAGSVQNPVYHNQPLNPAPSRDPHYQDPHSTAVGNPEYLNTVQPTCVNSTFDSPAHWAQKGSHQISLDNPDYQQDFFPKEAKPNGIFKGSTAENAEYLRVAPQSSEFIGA
Sequence of Dickkopf-related protein 1 (Homo sapiens) (O94907 whole entry, looked up): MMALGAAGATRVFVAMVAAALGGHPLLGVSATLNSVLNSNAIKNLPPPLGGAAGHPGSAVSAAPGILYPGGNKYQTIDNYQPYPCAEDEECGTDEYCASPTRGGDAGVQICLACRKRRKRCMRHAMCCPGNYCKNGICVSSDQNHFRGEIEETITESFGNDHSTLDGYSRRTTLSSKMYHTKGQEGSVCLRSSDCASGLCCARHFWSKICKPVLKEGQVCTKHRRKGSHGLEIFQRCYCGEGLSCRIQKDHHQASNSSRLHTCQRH
Sequence of Follistatin-related protein 3 (Homo sapiens) (O95633 whole entry, looked up): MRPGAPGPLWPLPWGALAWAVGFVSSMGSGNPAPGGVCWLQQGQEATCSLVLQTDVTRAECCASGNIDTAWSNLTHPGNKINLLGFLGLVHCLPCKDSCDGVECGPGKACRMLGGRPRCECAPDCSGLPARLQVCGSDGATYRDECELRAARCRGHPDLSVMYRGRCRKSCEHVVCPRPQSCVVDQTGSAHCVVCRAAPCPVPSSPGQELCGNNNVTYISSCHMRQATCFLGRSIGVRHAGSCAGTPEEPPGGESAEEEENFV
Sequence of Fibroblast growth factor 10 (Homo sapiens) (O15520 whole entry, looked up): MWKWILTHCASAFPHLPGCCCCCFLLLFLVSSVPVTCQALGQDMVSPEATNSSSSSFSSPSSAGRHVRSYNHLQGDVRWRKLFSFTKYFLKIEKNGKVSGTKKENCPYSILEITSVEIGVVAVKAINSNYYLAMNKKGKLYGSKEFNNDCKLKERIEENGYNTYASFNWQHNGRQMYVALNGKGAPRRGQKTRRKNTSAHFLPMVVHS

Compound | composite z-score [1] | composite z-score [2] | composite z-score [3] | z-score [4] | composite z-score [5] | composite z-score [6] | composite z-score [7] | composite z-score [8] | composite z-score [9] | composite z-score [10]
C=C(/C(=C/C[C@@H](OC(C)=O)c1ccc(CO)o1)c1cnc2ccccc2c1)C(C)C | 1.18 | -0.198 | -0.541 | -0.541 (inactive) | 1.66 | 1.32 | 0.792 | 1.45 | 1.24 | 1.39
C=C(C(=O)CC[C@@H](OC(=O)c1cccnc1)c1ccc(CO)o1)C(C)C | 0.392 | -0.174 | -0.36 | 1.38 (inactive) | 1.16 | 0.803 | 0.152 | 0.933 | 0.479 | 1.04
O=c1cccc(-c2ccc3ccccc3c2)o1 | -0.271 | 0.216 | 0.591 | -0.823 (inactive) | -0.0487 | -0.964 | 0.0697 | -0.0172 | -0.139 | 1.15
[N-]=[N+]=Nc1ccccc1C[C@]1(C(=O)N2CCCCC2)N=C(c2ccc(OCCCO)cc2)O[C@H]1c1ccccc1N=[N+]=[N-] | 1.42 | 0.0941 | 1.18 | -0.103 (inactive) | 1.4 | 0.743 | -0.0207 | 0.611 | -0.235 | 1.25
COCCOC(=O)N1C(=O)[C@@]2(c3cc(C#Cc4ccc(OC)cc4)ccc31)[C@H](C(N)=O)[C@H]1C(=O)O[C@H](c3ccccc3)[C@H](c3ccccc3)N1[C@@H]2c1ccc(O)cc1 | 0.356 | -0.76 | -0.318 | -0.298 (inactive) | -1.67 | -1.53 | -1.67 | -1.95 | -2.42 | -0.115
C=CC[C@]1(C(=O)O)N=C(c2ccc(OCCCO)cc2)O[C@H]1c1ccccc1CN=[N+]=[N-] | 1.74 | 0.177 | 0.559 | -0.611 (inactive) | -0.222 | -0.341 | -0.0348 | 0.0521 | -0.128 | 1.35
CCOC(=O)C[C@H]1[C@H](OC(=O)c2cc3ccccc3oc2=O)[C@@H](NC(=O)c2ccc3ccccc3c2)c2cc(OCCCO)ccc2N1C(=O)c1ccccc1 | 1.38 | -0.151 | -0.413 | -1.28 (inactive) | 1.41 | 0.939 | 0.348 | 0.906 | 0.486 | 0.447
CCCNC(=O)[C@@]1(C)c2ccccc2C(=O)N(Cc2cc(F)cc(C(F)(F)F)c2)[C@H]1c1ccc(CO)cc1 | 1.25 | 0.0202 | 0.995 | -0.377 (inactive) | -1.02 | -0.552 | -0.668 | -0.286 | -1.44 | -0.496
COC(=O)[C@@]1(Cc2ccc(F)cc2)[C@H]2c3cc(C(=O)N(C)C)n(Cc4ccccn4)c3C[C@H]2CN1C(=O)c1ccccc1 | 1.19 | 1.37 | 1.14 | -2.82 (inactive) | 0.214 | 1.08 | 0.328 | 0.706 | 0.116 | 1.24
O=C1C2C=CC(C(O)c3ccc(Br)cc3)N(n3cnnc3)C2C(=O)N1Cc1ccccc1 (stereo not given) | 1.11 | 0.578 | 0.479 | 0.696 (inactive) | 0.946 | 1.07 | 0.406 | 0.819 | 0.0363 | -0.0003
O=c1cccc(-c2ccccc2)o1 | 0.906 | -0.196 | -0.186 | 0.92 (inactive) | 0.421 | 0.211 | -0.648 | -0.337 | -0.1 | 1.4
NC(=O)[C@]1(Cc2ccccc2)N=C(c2ccc(OCCCO)cc2)O[C@@H]1c1ccccc1 | 0.647 | 1.2 | 0.751 | -0.072 (inactive) | 0.61 | 0.0914 | -0.722 | -0.144 | -0.109 | 0.558
CC(C)C(CO)N1C(=O)[C@@H]2[C@H]3C(=O)OCC=C[C@H]3OC23C=CCN(c2ccc4ccccc4c2)C(=O)[C@@H]13 (stereo not given in full) | 0.233 | -0.387 | 0.343 | 0.0617 (inactive) | -0.617 | -1.15 | -1.04 | -1.3 | -0.688 | -0.141
CC(=O)NCCCC[C@@H]1NC(=O)[C@@H]2C[C@H](C(=O)NCCCCCC[N+](C)(C)C)[C@H](c3cccc(OCCO)c3)N2C1=O | 1.13 | -0.145 | -0.0962 | -0.0513 (inactive) | 1.23 | 1.27 | 0.341 | 1.25 | 1.45 | 0.811
CCCCC(=C=CC[C@H](O)c1ccccc1OCCO)C[C@H](O)c1cc(Cl)cc(Cl)c1O | 1.26 | 0.0947 | 0.0444 | 0.23 (inactive) | 0.345 | 0.24 | -0.619 | 0.179 | -0.429 | 0.796
C[N+](C)(C)CCCCNC(=O)[C@H]1C[C@H]2C(=O)N3CCC[C@H]3C(=O)N2[C@H]1c1ccc(O)cc1 | 1.48 | 0.0607 | -0.152 | 0.0339 (inactive) | 1.39 | 0.521 | 0.967 | 1.49 | 1.82 | -0.443
COc1ccc([Si](C)(C)[C@@H]2[C@@H](CCO)O[C@]3(C(=O)N(Cc4cccc(N5CCCCC5=O)c4)c4ccccc43)[C@H]2C)cc1 | 1.06 | -0.0212 | 0.113 | -2.96 (inactive) | 1.04 | 0.971 | 0.319 | 1 | 0.404 | 0.764

Compound | composite z-score [1] | composite z-score [2] | composite z-score [3] | z-score [4] | composite z-score [5] | composite z-score [6] | composite z-score [7] | composite z-score [8] | composite z-score [9] | composite z-score [10]
O=C1C2C=CC(C(O)c3cccc4ccccc34)N(n3cnnc3)C2C(=O)N1Cc1ccccc1 (stereo not given) | 0.161 | 1.72 | 0.8 | 0.228 (inactive) | 0.975 | -0.181 | 0.402 | 0.529 | -0.13 | 0.668
O=P(NCC1(CC2(c3ccccc3)CO2)CC1)(c1ccccc1)c1ccccc1 (stereo not given) | 1.57 | 0.29 | 1.02 | -1.45 (inactive) | -0.686 | -1.49 | -1.28 | -1.37 | -0.915 | 0.758
CO[C@H]1O[C@H](CO)[C@@H](OC(=O)Nc2cccc(F)c2)[C@H](OC(=O)Nc2ccccc2-c2ccccc2)[C@@H]1OC(=O)Nc1ccccc1-c1ccccc1 | 1.13 | 0.568 | 0.74 | 1.54 (inactive) | 1.17 | 0.673 | 0.407 | 1.11 | 0.198 | 0.434
O=C(NCCN1CCOCC1)[C@@H]1c2ccccc2C(=O)N(Cc2cc(F)cc(C(F)(F)F)c2)[C@H]1c1ccc(CO)cc1 | 1.07 | -0.469 | 0.776 | 0.284 (inactive) | 0.07 | -0.202 | -0.651 | -0.217 | -1.14 | -0.333
O=C1O[C@H](c2ccccc2)[C@H](c2ccccc2)N2[C@H]1[C@@H](C(=O)Nc1nc3ccccc3s1)[C@]1(C(=O)Nc3ccc(C#CC4=CCCCC4)cc31)[C@H]2c1ccc(OCCO)cc1 | 0.956 | -0.004 | 0.54 | -0.718 (inactive) | 1 | 1.3 | 0.202 | 0.891 | 0.779 | 0.881
Cc1ccc(S(=O)(=O)N2CC(C(=O)O)=CCC2c2ccccc2)cc1 (stereo not given) | 1.11 | 0.133 | 0.696 | 0.566 (inactive) | -0.265 | -0.5 | -0.638 | -0.95 | -1.6 | -0.538
CCOC1=C2C(c3ccc(C)cc3)N(S(=O)(=O)c3ccc(C)cc3)CC2n2c(=O)n(-c3ccccc3)c(=O)n2C1 (stereo not given) | 0.818 | 0.579 | 0.5 | -0.0374 (inactive) | 1.04 | 1.29 | 0.559 | 1.26 | 0.424 | 0.329
COC(=O)[C@@]1(Cc2ccc(F)cc2)[C@H]2c3cc(C(=O)N4CCCC4)n(Cc4ccc(Cl)c(C(F)(F)F)c4)c3C[C@H]2CN1C(=O)c1ccccc1 | 1.11 | 2.11 | 1.58 | -0.767 (inactive) | 0.879 | 0.864 | 0.477 | 1.18 | -0.652 | 0.864
O=C(NCC(F)(F)F)[C@@H]1c2ccccc2C(=O)N(Cc2ccccc2)[C@H]1c1ccc(CO)cc1 | 1.68 | 0.443 | 1.05 | 0.999 (inactive) | -0.308 | -0.409 | -1.31 | -1.12 | -1.46 | -0.296
COC(=O)c1c2oc(c1C(=O)OC)C(=O)N[C@H](Cc1ccccc1)Cn1nncc1C1(CCCCC1)NC(=O)N[C@H](CO)CC2 | 0.0465 | 0.026 | -0.485 | -1.46 (inactive) | 0.0778 | 0.129 | 0.0246 | 0.402 | 0.452 | 0.006
COCC1=C([C@H](O)CCc2ccccc2)[C@H](CO)[C@@H]2C(=O)N(Cc3ccccc3)C(=O)[C@@H]2C1 | -0.0333 | -0.253 | -0.25 | 0.212 (inactive) | 0.438 | 0.0321 | 0.313 | 0.265 | 0.391 | 0.554
CC1(C)C(=O)C(c2ccccc2)=C2CN3C(=O)N(CCc4ccccc4)C(=O)C3(Cc3ccccc3)C=C21 (stereo not given) | 0.155 | 1.06 | 1.12 | 0.917 (inactive) | 0.363 | 0.182 | -0.0726 | 0.949 | -1.03 | 1.09
CO[C@H]1O[C@H](CO)[C@@H](OC(=O)Nc2ccc3c(c2)OCO3)[C@H](OC(=O)Nc2ccc3c(c2)OCO3)[C@H]1OC(=O)Nc1ccc2c(c1)OCO2 | 1.49 | -0.0124 | 0.392 | -0.295 (inactive) | 1.24 | 1.33 | 0.258 | 0.878 | 0.101 | 1.14
CCOC(=O)C[C@H]1[C@H](OC(=O)c2ccccc2-c2ccccc2)[C@@H](NC(=O)c2ccc(-c3ccccc3)cc2)c2cc(OCCCO)ccc2N1C(=O)c1ccccc1 | 0.154 | 0.319 | -0.181 | 0.119 (inactive) | 0.888 | 0.425 | 0.31 | 0.645 | 0.531 | -0.0094
COC(=O)[C@@]1(Cc2ccc(OC)cc2)[C@H]2c3cc(C(=O)N4CCCC4)n(CCc4ccccn4)c3C[C@H]2CN1C(=O)c1ccccc1 | 1.18 | 0.904 | 0.95 | -1.36 (inactive) | 0.289 | -0.282 | -0.664 | -0.396 | -0.949 | 0.845
CCOC(=O)C=Cc1cccc(OC)c1O | -0.0095 | -0.349 | 0.165 | -1.98 (inactive) | -0.96 | -0.073 | -1.71 | -0.631 | -1.77 | -0.4
C=C(/C(=C/C[C@@H](OC(=O)c1ccncc1)c1ccc(CO)o1)c1cc(C(=O)OC)ccc1OC)C(C)C | 1.32 | -0.0623 | -0.109 | 0.614 (inactive) | 1.3 | 1.14 | 0.439 | 1.13 | 0.432 | -0.0326
